# rCAG binder: molecules binding r(CAG) RNA repeats; r(CAG) RNA repeat, TO-PRO-1 dye displacement fluorescence; AID 651821; 370,000 compounds, 1.3% hits; inhibition, % at 3 µM;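 active = inhibition above the plate cutoff, the mean of all test compounds on that plate plus 3 SD, cut at about 35% in these data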;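 note: higher means more dye released from RNA so lower well fluorescence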
# ABHD5-PLIN5 inh: inhibitors of human ABHD5-perilipin-5 interaction; 360,000 compounds, 0.78% hits; inhibition, % at 4 µM; Split G. princeps luciferase complementation, luminescence, 4 h; Q00G26+Q8WTS1;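 active = inhibition above the mean inhibition across every tested compound plus 3 SD, cut at about 22% in these data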
# Target sequence (Q00G26 whole entry, looked up): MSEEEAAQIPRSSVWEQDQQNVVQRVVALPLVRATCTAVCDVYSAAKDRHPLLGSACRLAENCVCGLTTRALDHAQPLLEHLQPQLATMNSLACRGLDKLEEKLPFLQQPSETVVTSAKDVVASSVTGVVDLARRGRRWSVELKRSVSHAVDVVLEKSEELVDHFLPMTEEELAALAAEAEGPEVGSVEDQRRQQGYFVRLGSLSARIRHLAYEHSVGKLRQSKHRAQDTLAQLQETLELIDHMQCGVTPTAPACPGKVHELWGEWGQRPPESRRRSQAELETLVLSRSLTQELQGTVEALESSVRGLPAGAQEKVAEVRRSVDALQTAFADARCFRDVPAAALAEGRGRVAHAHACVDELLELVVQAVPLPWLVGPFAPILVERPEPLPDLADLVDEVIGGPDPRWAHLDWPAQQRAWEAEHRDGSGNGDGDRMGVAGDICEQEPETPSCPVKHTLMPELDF
# Target sequence (Q8WTS1 whole entry, looked up): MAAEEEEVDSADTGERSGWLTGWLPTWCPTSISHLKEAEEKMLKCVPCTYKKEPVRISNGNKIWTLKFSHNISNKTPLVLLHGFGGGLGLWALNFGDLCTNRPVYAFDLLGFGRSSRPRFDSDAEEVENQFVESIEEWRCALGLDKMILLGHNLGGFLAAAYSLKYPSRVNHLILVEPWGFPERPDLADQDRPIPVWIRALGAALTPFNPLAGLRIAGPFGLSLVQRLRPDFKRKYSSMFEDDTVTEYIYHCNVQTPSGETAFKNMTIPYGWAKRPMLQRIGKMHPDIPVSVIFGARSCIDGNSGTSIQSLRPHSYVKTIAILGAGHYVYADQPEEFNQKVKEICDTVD
# TLR9-MyD88 inh: blocks human TLR9 binding to MyD88 | inhibition, % at 4.98 µM | CHO BLA complementation TLR9-MyD88, CCF4 FRET ratio | Q9NR96+Q99836 | AID 504734 | 340,000 compounds, 0.21% hits;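 active = inhibition above the mean over all tested compounds plus 3 SD, cut at about 21% in these data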
# PRMT1 inh: blocks human protein arginine methyltransferase 1; inhibition, % at 2.79 µM; 370,000 compounds, 1.3% hits; recombinant PRMT1, activity-based probe fluorescence polarization; Q99873;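 active = inhibition above about 21% made by adding two undisclosed values, limit read from the data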
# TLR4 MyD88 comp: inhibitors of human TLR4-MyD88 binding; HeLa CL3-4 TLR4/MyD88 BLA complementation, FRET ratio; inhibition, % at 8.4 µM; 200,000 compounds, 0.18% hits; AID 861; in the data active = inhibition above about 25%
# NOD2-RIPK2 inh: inhibitors of human NOD2-RIPK2 interaction; O43353; inhibition, % at 4.98 µM; CHO BLA complementation NOD2-RIPK2, CCF4 ratio; 360,000 compounds, 0.38% hits; in the data active = inhibition above about 21%
# rCAG bind conf: r(CAG) RNA repeat binding, confirmation; shares compounds with rCAG binder; 4,300 compounds, 70% hits; inhibition, % at 3 µM; TO-PRO-1 dye displacement fluorescence;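 active = inhibition above a per-plate cutoff, the mean inhibition of sample wells plus 3 SD, cut at about 35% in these data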;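 note: loss of TO-PRO-1 fluorescence as compound displaces dye from 1x1 AA loop RNA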
# DNA CAG counter: DNA CAG dye complex inhibition counter-screen; inhibition, % at 3 µM; 4,300 compounds, 94% hits; shares compounds with rCAG binder; d(CAG) DNA oligo TO-PRO-1 dye displacement, fluorescence;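 active = inhibition above its plate's cutoff, the mean test-well inhibition plus 3 SD, cut at about 4.8% in these data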;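 note: hits displace the dye from DNA and so lower well fluorescence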
# DNA CAG DR: counter-screen for rCAG binders: inhibitors of DNA CAG TO-PRO-1 complex; shares compounds with rCAG binder; DNA CAG/GTC duplex TO-PRO-1 dye displacement fluorescence; IC50, µM; 250 compounds, 20% hits; in the data active = IC50 below about 10 µM
# A number is an active result; n = inactive; x = no result given. The list is not random: actives were taken first. Their share in the collection is about 3.3%.
SMILES,rCAG binder,ABHD5-PLIN5 inh,TLR9-MyD88 inh,PRMT1 inh,TLR4 MyD88 comp,NOD2-RIPK2 inh,rCAG bind conf,DNA CAG counter,others
O=C(Nc1ccccc1C(=O)Nc1nnc(C(F)(F)F)s1)c1ccccc1Cl,65.1,n,n,n,x,n,70.8,29.6,
NNC(=O)c1cc2ccccc2cc1O,41,n,n,n,n,n,n,n,
O=c1/c(=C/c2ccc(O)c([N+](=O)[O-])c2)sc2nc3ccccc3n12,n,n,x,n,n,n,x,x,
Cc1cc(C)c2nc(NNC(=O)c3cc(=O)c4ccccc4o3)sc2c1,73,n,n,n,n,n,82,49,
C/C(=N\NC(=O)c1ccc(-c2ccccc2)cc1)C1C(=O)c2ccccc2C1=O,47.0,n,n,n,n,n,82.8,49.5,
O=C(Nc1scc(-c2ccccc2)c1C(=O)O)c1ccc(F)cc1,36,n,n,n,x,n,n,5.0,
CC(=O)c1ccc(NC(=O)CSC2=NS(=O)(=O)c3cc(Cl)ccc3N2)cc1,61,n,n,n,x,n,44,14,
CCc1cc(C(=O)N=Nc2c(O)[nH]c3ccc([N+](=O)[O-])cc23)c2ccccc2n1,41.6,n,n,n,n,n,35.2,22.3,
CCOC(=O)c1c(NC(=O)CSc2nnc(C)c(=O)[nH]2)sc2c1CCCC2,69,n,n,n,n,n,66,20,
COc1ccc(/C=C2\SC(=S)N(CC(=O)N3CCN(C)CC3)C2=O)cc1,n,n,x,n,x,n,x,x,
O=C(O)c1cccc(N/N=C(\N=Nc2ccccc2)c2ccccc2)c1,37.6,n,n,n,x,n,53.0,17.5,
Cc1ccc(-c2nc(Nc3cccc(O)c3)c3ccccc3n2)cc1,37,n,n,n,x,n,n,10,
COc1ccccc1/C=C1\SC(=S)N(C(C(=O)O)c2ccccc2)C1=O (stereo not given),67,n,n,n,x,n,67,27,
CCOc1ccccc1NC(=O)Nc1ccc(Br)cc1C,n,n,n,n,n,n,x,x,
CCCCCNC(=O)C(C1CC1)n1c(=O)c(-c2ccccc2)nc2ccccc21 (stereo not given),n,n,x,n,x,n,x,x,
O=C1C(Cl)=C(Nc2ccccc2)C(=O)c2ccccc21,n,n,n,n,n,n,x,x,
OC[C@@H]1CN(Cc2ccc3c(c2)OCO3)C[C@H](n2cnc3c(N4CCN(c5ccccc5)CC4)ncnc32)O1,n,n,x,n,x,n,x,x,
O=C(CSCCO)Nc1cccc(C(F)(F)F)c1,n,n,n,n,n,n,x,x,
CC(=Nc1ccccc1)C1=C(O)COC1=O,n,n,n,n,n,n,x,x,
Nc1cccc2[nH]c(C(F)(F)F)nc12,70.2,n,n,n,n,n,60.8,32.7,
COC(=O)c1ccc2nc(-c3ccc(C)cc3)c(Cc3cccc(Cl)c3)n2c1,n,n,x,n,x,n,x,x,
COc1ccc(/C=C2\SC(=S)N(C(Cc3ccccc3)C(=O)O)C2=O)cc1 (stereo not given),65,n,n,n,n,n,71,34,DNA CAG DR=n
COc1ccc(/C=C2\CCC(C3CCCC3)C2=O)c(OC)c1 (stereo not given),n,n,n,n,x,n,x,x,
CC(C)NC(=O)C1(C)CN(S(C)(=O)=O)CC(=O)N1CCCN1CCOCC1 (stereo not given),n,n,x,n,x,n,x,x,
CCc1nnc(NS(=O)(=O)c2ccc(NC(=O)C(c3ccccc3)c3ccccc3)cc2)s1,84.5,n,n,n,x,n,71.7,33.9,DNA CAG DR=9.25
SMILES,rCAG binder,ABHD5-PLIN5 inh,TLR9-MyD88 inh,PRMT1 inh,TLR4 MyD88 comp,NOD2-RIPK2 inh,rCAG bind conf,DNA CAG counter,others
CC[C@@H]1C/C=C\Cc2ccccc2[C@H](C(=O)C[C@H](O)CC(C)=O)OC1=O,n,n,n,n,x,n,x,x,
N#C/C(=N\Nc1cccc(C(F)(F)F)c1)C(=O)c1csc(-c2cccnc2)n1,86,n,n,n,x,n,80,49,
Cc1nonc1C(=O)N/N=C/c1ccc(O)c(O)c1,n,n,n,n,n,n,x,x,
COc1ccc(NC(=O)CSc2nc(O)cc(=O)[nH]2)c(OC)c1,47,n,n,n,x,n,n,n,
O=C(O)c1ccc(Nc2nc(-c3cc4ccccc4oc3=O)cs2)cc1O,72.1,n,x,n,n,n,83.5,47.9,
COc1cccc2c1NC(C(=O)O)C1CC=CC21 (stereo not given),x,n,n,x,n,n,x,x,
CCCCSc1nc(C)cc(SCC(=O)N/N=C/c2ccccc2)n1,n,n,n,n,n,n,x,x,
COc1ccc(CN2c3c(Br)cccc3C(=O)CS2(=O)=O)cc1,x,n,n,x,x,n,x,x,
FC(F)(F)c1ccccc1C(C#Cc1ccccc1)NCc1ccc2c(c1)OCO2 (stereo not given),n,x,x,n,x,x,x,x,
Cc1ccc(S(=O)(=O)N2[C@@H](c3ccc(Br)cc3)C(C(=O)O)=CC[C@H]2c2ccc(Cl)c(Cl)c2)cc1,86.7,n,n,n,x,n,82.5,52.0,
O=C(O)c1ccc(CN2C(=O)c3cccc4c([N+](=O)[O-])ccc(c34)C2=O)cc1,x,n,n,x,x,n,x,x,
CCC(=O)N1CCCC1(C)C(=O)Nc1ccc2nc(C)ccc2c1 (stereo not given),n,n,x,n,x,n,x,x,
O=C(O)c1ccccc1NS(=O)(=O)c1ccc(NNC(=S)Nc2ccc(OC(F)F)cc2)c([N+](=O)[O-])c1,101,n,n,23,n,n,95,80,
Nn1c(SCC(=O)Nc2cccc3ccccc23)nnc1-c1n[nH]c2c1CCC2,n,x,x,n,x,x,x,x,
CCOc1ccc(C(=O)OC(C)C(=O)N2CCN(Cc3ccccc3)CC2)cc1 (stereo not given),n,n,n,n,x,n,x,x,
CCOc1ccc(NS(=O)(=O)c2ccc(NS(=O)(=O)c3ccccc3)cc2)cc1,36,n,n,n,n,n,n,n,
O=C(O)C1=CC[C@@H](c2ccc(Cl)cc2)N(S(=O)(=O)c2ccc(Cl)cc2)[C@H]1c1ccccc1,65,n,n,n,x,n,69,30,
C=CCn1c(SCc2ccc(Br)cc2F)nc2cc(C(=O)O)ccc2c1=O,57,n,n,n,x,n,60,22,
COc1ccc(/C=C/C(=O)Nc2ccccc2)cc1OC,n,n,n,n,n,n,x,x,

# Bioassay records as filed in PubChem.
